The values that follow come from PubChem BioAssay (EPA / NIEHS).

In general, AC50 refers to the concentration giving half of the maximal activity seen.

Molecules are shown by their SMILES. Calls of active or inactive are those of the source. How the source made its calls: active means hit-call score of the fitted dose curve at least 0.9, where 1 is the maximum; inactive means score below 0.9.

Holding throughout (conditions): mRNA level, 48 h; actives raise or lower the signal
Read-out in one test: BCL2L11 (gene 10018)
Briefly: LTEA_HepaRG_BCL2L11: Life Technologies and Expression Analysis (LTEA) Assay for Bcl-2 (BCL2L11) gene using HepaRG (AID 2283473). The procedure, abridged:
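Differentiated human HepaRG cells were exposed 48 h in serum-free induction medium to eight half-log concentrations up to 100 uM in 0.5% DMSO, in duplicate. BCL2L11 mRNA was quantified by TaqMan qRT-PCR, normalized to ACTB, GAPDH and POLR2A; induction or repression fitted versus DMSO.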

Read-out in test [1]: Apolipoprotein A-V (APOA5) gene, APOA5 (gene 116519)
Briefly: LTEA_HepaRG_APOA5: Life Technologies and Expression Analysis (LTEA) Assay for Apolipoprotein A-V (APOA5) gene using HepaRG (AID 2283474). The procedure, abridged: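 Differentiated HepaRG cells in serum-free induction medium, exposed 48 h in duplicate to eight half-log concentrations topping at 100 uM (0.5% DMSO). APOA5 mRNA by Fluidigm TaqMan qRT-PCR, normalized to ACTB, GAPDH and POLR2A; bidirectional fit versus DMSO.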

Read-out in test [2]: Bcl-2 (BID) gene, BID (gene 637)
Description: LTEA_HepaRG_BID: Life Technologies and Expression Analysis (LTEA) Assay for Bcl-2 (BID) gene using HepaRG (AID 2283476). The procedure, abridged:
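Duplicate 48 h treatments of HepaRG cells in serum-free induction medium spanned 100 uM downward in half-log steps, 0.5% DMSO. Transcript change quantified by qRT-PCR against three housekeeping genes, fitted up or down versus DMSO.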

Read-out in a further test: Caspase-3 (Homo sapiens) (UniProt P42574)
Description: LTEA_HepaRG_CASP3: Life Technologies and Expression Analysis (LTEA) Assay for cysteine-aspartic acid protease (CASP3) using HepaRG (AID 2283477). The procedure, abridged: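 Differentiated HepaRG cells, plated 48 h, were treated in duplicate in serum-free induction medium for 48 h with eight half-log concentrations up to 100 uM in 0.5% DMSO. CASP3 mRNA measured by qRT-PCR, normalized to ACTB, GAPDH, POLR2A.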

Read-out in test [3]: Cytochrome P450 (CYP24A1), CYP24A1 (gene 1591)
Briefly: LTEA_HepaRG_CYP24A1: Life Technologies and Expression Analysis (LTEA) Assay for Cytochrome P450 (CYP24A1) using HepaRG (AID 2283478). In a few lines: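 HepaRG cells plated 48 h, then exposed in duplicate in serum-free induction medium for 48 h to 8-point half-log series from 100 uM in 0.5% DMSO. CYP24A1 mRNA by Fluidigm qRT-PCR, normalized to ACTB, GAPDH, POLR2A; bidirectional fit versus DMSO.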

Read-out in test [4]: Cytochrome P450 (CYP1A2), CYP1A2 (gene 1544)
Description: LTEA_HepaRG_CYP1A2: Life Technologies and Expression Analysis (LTEA) Assay for Cytochrome P450 (CYP1A2) using HepaRG (AID 2283479). In a few lines: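 Differentiated human HepaRG cells in serum-free induction medium exposed 48 hours in duplicate to 8 half-log concentrations from 100 uM, 0.5% DMSO. CYP1A2 mRNA quantified by qRT-PCR, normalized to ACTB, GAPDH and POLR2A; bidirectional fitting versus DMSO.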

Read-out in test [5]: cysteine-aspartic acid protease (CASP8), CASP8 (gene 841)
Briefly: LTEA_HepaRG_CASP8: Life Technologies and Expression Analysis (LTEA) Assay for cysteine-aspartic acid protease (CASP8) using HepaRG (AID 2283480). The procedure, abridged:
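Concentration-response in duplicate up to 100 uM (half-log steps, 0.5% DMSO) on differentiated HepaRG cultures for 48 h. Expression change of CASP8 mRNA is determined by TaqMan qRT-PCR with housekeeping-gene normalization.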

Read-out in test [6]: Cytochrome P450 (CYP2B6), CYP2B6 (gene 1555)
Description: LTEA_HepaRG_CYP2B6: Life Technologies and Expression Analysis (LTEA) Assay for Cytochrome P450 (CYP2B6) using HepaRG (AID 2283481). The procedure, abridged:
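Differentiated human HepaRG cells in serum-free induction medium, dosed in duplicate for 48 h over 8 half-log concentrations topping at 100 uM (0.5% DMSO). CYP2B6 mRNA measured by TaqMan qRT-PCR, normalized to ACTB, GAPDH, POLR2A; bidirectional fit versus DMSO.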

Read-out in test [7]: Cytochrome P450 2C19 (Homo sapiens) (UniProt P33261)
Briefly: LTEA_HepaRG_CYP2C19: Life Technologies and Expression Analysis (LTEA) Assay for CYP2C19 using HepaRG (AID 2283482). In a few lines: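 Differentiated HepaRG cells in serum-free induction medium exposed 48 h in duplicate, 8 concentrations from 100 uM by half-log steps in 0.5% DMSO. CYP2C19 mRNA measured by TaqMan qRT-PCR, normalized to ACTB, GAPDH, POLR2A. Bidirectional fit versus DMSO.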

Sequence of Caspase-3 (Homo sapiens) (P42574 whole entry, looked up): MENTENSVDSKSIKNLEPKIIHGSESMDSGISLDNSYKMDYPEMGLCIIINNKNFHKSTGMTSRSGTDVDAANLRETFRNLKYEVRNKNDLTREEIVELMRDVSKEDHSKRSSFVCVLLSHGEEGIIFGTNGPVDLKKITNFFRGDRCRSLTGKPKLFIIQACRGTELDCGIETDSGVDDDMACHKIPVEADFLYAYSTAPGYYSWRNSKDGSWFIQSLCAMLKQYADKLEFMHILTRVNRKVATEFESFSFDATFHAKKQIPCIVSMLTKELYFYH
Sequence of Cytochrome P450 2C19 (Homo sapiens) (P33261 whole entry, looked up): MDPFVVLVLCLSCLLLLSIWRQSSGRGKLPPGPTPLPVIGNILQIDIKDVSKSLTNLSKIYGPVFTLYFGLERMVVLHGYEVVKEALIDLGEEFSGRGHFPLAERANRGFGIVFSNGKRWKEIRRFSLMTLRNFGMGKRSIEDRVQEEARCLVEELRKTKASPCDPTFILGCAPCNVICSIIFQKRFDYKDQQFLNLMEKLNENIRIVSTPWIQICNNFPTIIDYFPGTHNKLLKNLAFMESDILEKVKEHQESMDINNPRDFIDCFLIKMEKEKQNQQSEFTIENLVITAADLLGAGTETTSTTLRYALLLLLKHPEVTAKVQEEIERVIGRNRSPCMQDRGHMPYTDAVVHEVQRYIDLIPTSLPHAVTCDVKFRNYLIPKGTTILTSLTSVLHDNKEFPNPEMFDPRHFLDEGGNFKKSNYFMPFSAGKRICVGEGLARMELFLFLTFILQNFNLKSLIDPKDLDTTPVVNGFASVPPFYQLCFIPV

For the molecule `C#CCN1C(=O)COc2cc(F)c(N3C(=O)C4=C(CCCC4)C3=O)cc21`, the molecule was called inactive (in the test with BCL2L11 (gene 10018); in test [2]; in the test with Caspase-3 (Homo sapiens); in [3]; in test [4]; in [5]). The results for the half-maximal activity concentration (AC50) in test [1], in test [6] and in test [7] were 23.1 µM (active), 0.84 µM (active) and 6.97 µM (active), respectively.
Consider `O=S1OCC2C(CO1)C1(Cl)C(Cl)=C(Cl)C2(Cl)C1(Cl)Cl` (stereo not drawn), for which the result (with BCL2L11 (gene 10018); in [2]; with Caspase-3 (Homo sapiens); in test [3]; in test [5]) was inactive. The AC50 was 63.8 µM (active) in test [1], 35.4 µM (active) in test [4], 90.1 µM (active) in test [6] and 89.2 µM (active) in test [7].
As for `CC(C)OC(=O)Nc1cccc(Cl)c1`, the outcome (in the test with BCL2L11 (gene 10018); in [1]; in the test with Caspase-3 (Homo sapiens); in [3]; in test [4]; in test [5]) was inactive. Further, the result in test [7] was inactive. Besides, the AC50 in test [2] is 7.78 µM (active); in [6], 50 µM (active).
For the molecule `CNC(=O)CSP(=S)(OC)OC`, the outcome (with BCL2L11 (gene 10018); in [1]; in test [2]; with Caspase-3 (Homo sapiens); in test [3]; in test [5]) was inactive. Also, in [7], the molecule was classed as inactive. Moreover, the results for the AC50 in test [4] and in test [6] were 16.2 µM (active) and 23.1 µM (active), respectively.
Take `N#Cc1c(Cl)c(Cl)c(Cl)c(C#N)c1Cl`: the call (in the test with BCL2L11 (gene 10018); in [1]; in test [2]; with Caspase-3 (Homo sapiens); in [3]; in [5]) was inactive. Further, the molecule was classed as inactive in [6] and in [7]. The AC50 in test [4] is 13.7 µM (active).
For `COP(=S)(OC)Oc1ccc([N+](=O)[O-])cc1`, the outcome (in the test with BCL2L11 (gene 10018); in [1]; in [2]; with Caspase-3 (Homo sapiens); in [3]; in test [5]) was inactive. Further, the AC50 in [4] was 32.8 µM (active); in test [6] it was 15.7 µM (active); in [7], 50 µM (active).
Consider `CC(C)(C)C(O)/C(=C\c1ccc(Cl)cc1Cl)n1cncn1` (stereo not drawn), for which the AC50 in the test with BCL2L11 (gene 10018) is 79.8 µM (active); in [1] it was 25.3 µM (active); in [5] it was 80.6 µM (active); in test [6] it was 0.748 µM (active); in test [7] it was 4.01 µM (active). The call (in test [2]; with Caspase-3 (Homo sapiens); in [3]; in test [4]) was inactive.
Take `O=[N+]([O-])/N=C1\NCCN1Cc1ccc(Cl)nc1`: the AC50 is 23.3 µM (active) with BCL2L11 (gene 10018); 26.7 µM (active) with Caspase-3 (Homo sapiens); 23.6 µM (active) in test [4]; 13.2 µM (active) in test [6]; 34 µM (active) in [7]. Also, the outcome in test [1], in test [2], in [3] and in [5] was inactive.
For the molecule `CCN(CC)C(=O)SCc1ccc(Cl)cc1`, the result (in the test with BCL2L11 (gene 10018); in test [1]; in test [2]; with Caspase-3 (Homo sapiens); in test [3]; in [4]) was inactive. In addition, in test [5], the molecule was called inactive. Moreover, the concentration at half-maximal activity (AC50) in test [6] is 4.36 µM (active); in [7] it was 17.7 µM (active).
For `O=C(Nc1ccccc1)Nc1cnns1`, the call (with BCL2L11 (gene 10018); in [1]; in test [2]; in the test with Caspase-3 (Homo sapiens); in test [3]; in test [5]) was inactive. Further, the outcome in test [6] was inactive. The AC50 in test [4] is 68 µM (active); in test [7] it was 89.1 µM (active).
On to `O=C(O)COc1ccc(Cl)cc1Cl`, for which the molecule was called inactive (in the test with BCL2L11 (gene 10018); in [1]; in test [2]; with Caspase-3 (Homo sapiens); in [3]; in [5]). Besides, the AC50 in test [4] is 50 µM (active); in test [6], 20.8 µM (active); in [7] it was 19.6 µM (active).
For `CC1(C)C(C=C(Cl)Cl)C1C(=O)OC(C#N)c1ccc(F)c(Oc2ccccc2)c1` (stereo not drawn), the molecule was called inactive (with BCL2L11 (gene 10018); in [1]; in test [2]; in the test with Caspase-3 (Homo sapiens); in test [3]; in test [5]). For the same molecule, the half-maximal activity concentration (AC50) in [4] was 20.2 µM (active); in test [6], 18.4 µM (active); in [7] it was 20.7 µM (active).
